Dicer processing: human Dicer pre-microRNA cleavage inhibition. Q9UPY3. cat-ELCCA pre-miR-21 Dicer processing, chemiluminescence; active compounds read high. z-score at 25 µM. 6% of 47,000 active. AID 1347074; in the data active = z-score above about 3, passing the limit was not always enough;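 note: plate controls were vehicle for no effect and no enzyme for full effect; higher signal means more uncleaved substrate so more Dicer inhibition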
An asterisk follows results filed as active. This excerpt belongs to a sample that is enriched for hits.

`N#Cc1sccc1CS(=O)c1ccc(Cl)cc1` (centres undefined) gave Dicer processing -0.38.
Screening COc1ccccc1N1CCN(S(=O)(=O)c2ccc3[nH]c(=O)[nH]c3c2)CC1 returned Dicer processing 3*.
Screening Cc1ccccc1CN1C(=O)C(O)(CC(=O)c2ccccn2)c2cc(Cl)ccc21 (centres undefined) returned Dicer processing 1.8.
O=S(=O)(CS(=O)(=O)c1cccc(Cl)c1)c1cccc(Cl)c1 was read as Dicer processing -0.73.
For Oc1ccc(-c2csc(Cc3c[nH]c4ccccc34)n2)cc1O the results were Dicer processing 5.6*.
For COc1cccc(OC)c1NC(=O)NC(=O)c1c(OC)cccc1OC the results were Dicer processing 0.75.
Cc1cc(C)cc(NS(=O)(=O)c2ccc3[nH]c(=O)[nH]c3c2)c1 was read as Dicer processing -0.23.
For CCCNS(=O)(=O)c1ccc(NC2=NS(=O)(=O)c3ccccc32)cc1 the results were Dicer processing -1.6.
`Cc1onc(-c2ccccc2)c1C(=O)OCC(=O)c1ccc(Br)cc1` gave Dicer processing -1.1.
Screening CC(=C\c1ccc(Cl)cc1)/C(C)=N/O returned Dicer processing 0.12.
CS/C(=C\C(=O)c1cccs1)NCc1ccco1 was read as Dicer processing -0.39.
`O=C(O)c1ccc(-c2nc3ccc(-c4ccc5nc(-c6ccc(C(=O)O)cc6)[nH]c5c4)cc3[nH]2)cc1` gave Dicer processing -0.23.
O=c1nc(Nc2ccccc2)oc2ccccc12 was read as Dicer processing 3.8*.
Screening Cn1nc(-c2ccccc2)cc1NC(=O)Nc1ccc(OCc2ccccc2)cc1 returned Dicer processing 0.53.
For O=C(NCc1ccc(C(F)(F)F)cc1)c1cc2ccc3ccccc3c2s1 the results were Dicer processing 2.8.
For Cc1ccc2ncc(NC(=O)c3ccc(F)cc3)c(=O)n2c1 the results were Dicer processing -0.07.
Screening CCCS(=O)(=O)c1c(S(=O)(=O)CCC)c2ccccn2c1C(=O)c1ccc(C)cc1 returned Dicer processing 31.
`Nc1ccc(S(=O)(=O)c2ccc(N)cc2)cc1` gave Dicer processing 1.5.
`Cn1cnnc1SCC(=O)Nc1nc2ccccc2s1` gave Dicer processing 2.8.
Screening Oc1ccc(Cl)c(C(c2c[nH]c3ccccc23)c2c[nH]c3ccccc23)c1 returned Dicer processing 0.64.
CC(C)(C)NC(=O)CSc1nc2ccccc2[nH]1 was read as Dicer processing 4.9*.
Screening COc1ccccc1N=C1SCC(=O)N1Cc1ccco1 returned Dicer processing 4*.
CCOC(=O)c1ccc(NC(N)=S)cc1 was read as Dicer processing -0.12.
Nc1cc(N)nc(SCCC(=O)O)n1 was read as Dicer processing 3.3*.
Screening Cn1c(=O)c2cn(-c3ccc(Cl)cc3)cc2n(C)c1=O returned Dicer processing 0.33.
Screening O=c1cc(-c2ccccc2)nc2nc(C(F)(F)F)[nH]n12 returned Dicer processing -2.4.
For Nc1ccccc1Sc1nc(Sc2ccccc2N)c(C(F)(F)F)cc1C(F)(F)F the results were Dicer processing -4.7.
Screening CCOC(=O)c1cnc(Nc2ccc(OC)cc2OC)nc1C(F)(F)F returned Dicer processing 0.16.
For Cc1ccc2c(=O)c(C(=O)c3ccccc3)coc2c1 the results were Dicer processing 5.5*.
`c1cnc(Nc2nc(-c3cccnc3)cs2)nc1` gave Dicer processing -0.16.
COc1ccc(OC)c(C2Nc3ccccc3NC3=C2C(=O)CC(c2ccc(OC)c(OC)c2)C3)c1 (centres undefined) was read as Dicer processing 0.31.
For Cc1nc2ccccn2c1-c1csc(Nc2cccc(O)c2)n1 the results were Dicer processing 6.5*.
For O=C(Cn1cnc2sc3c(c2c1=O)CCCC3)c1ccc(Br)cc1 the results were Dicer processing 0.05.
Screening Cc1cc(C)nc(SCC(=O)Nc2ncccn2)n1 returned Dicer processing 1.1.
For COCCNC(=O)c1nn2c(C(F)(F)F)c3c(nc2c1Cl)-c1ccccc1CC3 the results were Dicer processing 4.7*.
For CNc1nccc(C(F)(F)F)c1C(=O)Nc1c(C)cccc1C the results were Dicer processing -1.2.
`O=C1NC(c2ccc(Cl)cc2)Nc2ccccc21` (centres undefined) gave Dicer processing -0.49.
For CCOC(=O)C(C)Oc1ccc2c(=O)c(Oc3cccc(C)c3)coc2c1 (centres undefined) the results were Dicer processing -0.43.
For Nc1nc2nc(-c3cccc(Br)c3)cc(C(F)(F)F)n2n1 the results were Dicer processing 4.9*.
Screening O=C(CC1(O)C(=O)Nc2ccccc21)c1ccc2ccccc2c1 (centres undefined) returned Dicer processing 4.4*.
Screening Brc1ccc(-c2noc(CSc3nnc(-c4ccco4)n3-c3ccccc3)n2)cc1 returned Dicer processing 1.7.
CCCCCC(=O)Nc1ccc(N2CCN(c3ccc(C(F)(F)F)cn3)CC2)nc1 was read as Dicer processing 7.3.
Screening CC(C)(CC(=O)O)CC(=O)NNc1ccc(S(N)(=O)=O)cc1 returned Dicer processing 0.79.
Screening COc1cc(CNCCO)ccc1OCc1ccc(F)cc1 returned Dicer processing 0.66.
Cc1ccccc1-c1cc(=O)c2cc(Cl)ccc2o1 was read as Dicer processing 2.2.
Cc1ccc(CNC(=S)N(C)C)cc1 was read as Dicer processing -0.69.
`CC(C)c1ccc2oc(-c3ccc(NC(=O)c4cncc(Br)c4)cc3)nc2c1` gave Dicer processing -1.3.
Screening CCCN(CCC)S(=O)(=O)c1ccc(C(=O)N(c2cccc(SC)c2)C2OC(=O)c3ccccc32)cc1 (centres undefined) returned Dicer processing 11.
For Cc1onc(-c2c(Cl)cccc2Cl)c1C(=O)OC1=CC(=O)CC(C)(C)C1 the results were Dicer processing -0.98.
For CCCCN(C(C)C)S(=O)(=O)c1ccc(C)cc1 the results were Dicer processing -0.26.
Screening Cn1cc(Cl)c(/C=C(\C#N)S(=O)(=O)C(C)(C)C)n1 returned Dicer processing 4.2*.
`CCn1c(NCc2cc(Br)ccc2O)nc2ccccc21` gave Dicer processing 1.6.
For COc1cc2c(cc1OC)-c1c(C#N)c(-c3ccc4c(c3)OCO4)c(C(C)=O)n1CC2 the results were Dicer processing 1.8.
`COc1cc(S(=O)(=O)N2CCN(Cc3ccc4c(c3)OCO4)CC2)c(OC)cc1Cl` gave Dicer processing -2.1.
`O=c1nc(SCc2ccccc2Cl)nc(-c2ccc(Cl)cc2)[nH]1` gave Dicer processing 0.58.
`O=C(Nc1ccc(Cl)cc1)ON=C1CC2CCCC(C1)N2Cc1ccccc1` gave Dicer processing -1.5.
`COc1cccc(-c2nnc(SCC(=O)O)o2)c1` gave Dicer processing -0.57.
Clc1ccc(N2C=Nc3cc(Cl)c(Cl)cc3C2)cc1Cl was read as Dicer processing 3.1*.
For Cc1ccccc1C1CC(=O)c2c(ccc3ccccc23)N1 (centres undefined) the results were Dicer processing 2.
For Cn1cc(Br)c(-c2cccc(N3C(=O)CC(C)(C)CC3=O)c2)n1 the results were Dicer processing -0.35.
COC(=O)c1ccc(N2C(=O)C3ON(c4ccccc4)C(c4ccc(OC)cc4OC)C3C2=O)cc1 (centres undefined) was read as Dicer processing -0.46.
Screening O=C(NCCCn1ccnc1)c1nn2c(C(F)(F)F)cc(-c3ccccc3)nc2c1Br returned Dicer processing -0.55.
For Cc1ccnc(NC(NC(=O)c2ccccc2C)(C(F)(F)F)C(F)(F)F)c1 the results were Dicer processing 0.4.
For O=C(CN1C(=O)CSC1=O)Nc1ccc(Cl)cc1 the results were Dicer processing -1.8.
Screening Cc1cc2nc(Nc3nc4ccccc4c(=O)[nH]3)nc(C)c2cc1C returned Dicer processing -1.1.

Assay outcomes (PubChem)
